Source: PubChem
Most compounds without a hit are left out; they make up all but 4% or so of the library.
MazEF act: MazEF (E. coli) toxin RNase activation; hit rate 0.32% among 350,000; activation, % at 20 µM; FAM/BHQ RNA-DNA oligo cleavage fluorescence, 5 h; P0AE70; in the data active = activation above about 50%
Target sequence (P0AE70 whole entry, looked up): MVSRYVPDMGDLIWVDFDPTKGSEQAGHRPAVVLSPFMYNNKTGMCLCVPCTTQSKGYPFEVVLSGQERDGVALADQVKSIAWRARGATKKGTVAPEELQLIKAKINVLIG
Mtb FBA inh: inhibitors of M. tuberculosis fructose-bisphosphate aldolase | P9WQA3 | purified M. tuberculosis FBA, fluorescence read-out | inhibition, % at 1 µM | hit rate 2.3% among 360,000; in the data active = inhibition above about 27%;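 also: 0% = vehicle and 100% = reference inhibitor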
Target sequence (P9WQA3 whole entry, looked up): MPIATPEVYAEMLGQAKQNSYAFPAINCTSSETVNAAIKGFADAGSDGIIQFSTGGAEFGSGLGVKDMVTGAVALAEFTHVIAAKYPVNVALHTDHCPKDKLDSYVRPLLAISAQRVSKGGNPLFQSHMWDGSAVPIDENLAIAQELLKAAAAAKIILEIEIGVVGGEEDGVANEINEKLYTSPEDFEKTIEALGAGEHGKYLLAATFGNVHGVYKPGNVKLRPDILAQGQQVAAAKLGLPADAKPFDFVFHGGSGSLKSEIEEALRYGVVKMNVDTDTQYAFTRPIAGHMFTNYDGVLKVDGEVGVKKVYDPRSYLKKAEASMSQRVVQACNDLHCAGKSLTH
CCHFV vOTU inh: blocks the CCHF virus ovarian tumor domain protease | CCHFV vOTU protease, Pep-AMC fluorescence | inhibition, % at 11.5 µM | hit rate 0.55% among 370,000 | AID 651958; also: 0% = vehicle wells with enzyme and 100% = no enzyme wells
Mtb bLac sens: beta-lactam sensitization of Mtb H37Rv | M. tuberculosis H37Rv growth with meropenem, percent inhibition | inhibition, % at 25 µM | hit rate 0.27% among 330,000; call rule not given here;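 also: growth measured after seven days incubation then overnight dye step; 0% = bacteria only wells and 100% = bacteria with antibiotic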
GDH-TPI counter: inhibits GDH-TPI coupling enzymes, artifact for Mtb FBA screen; GDH-TPI coupled enzyme counterscreen, NADH absorbance; inhibition, % at 4.8 µM; hit rate 1.2% among 360,000; AID 588335;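 also: 0% = DMSO wells and 100% = wells lacking the enzyme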
* hit, by the source's call; u = inconclusive; x = not tested or not shown; + = active, no number. Rule as the data show it, unless noted: active = inhibition above about 30%; inactive = the rest.

SMILES	MazEF act	Mtb FBA inh	CCHFV vOTU inh	Mtb bLac sens	GDH-TPI counter
COc1ccc(-c2[nH][nH]c(=O)c2NC(=O)c2ccccn2)cc1	x	0	3	x	x
N=c1c(C(=O)NC2CCCC2)cc2c(=O)n3ccccc3nc2n1CCN1CCOCC1	4	176*	-37	-1	12
COc1cccc(/C=C2\CC3(OC(=O)c4ccccc4)CCCN2C3)c1 (centres undefined)	x	x	7	x	x
CCCCCC[C@@H](CC)CN(C(=O)Oc1ccccc1)c1ccccc1	x	x	14	x	x
Cc1cccc(NC(=O)C2CC(=O)N/C(=N/N=C/c3ccco3)S2)c1 (centres undefined)	3	-2	23	3	57*
O=C(Nc1ccccc1)c1ccc2nc(-c3ccco3)c(-c3ccco3)nc2c1	9	1	48*	23	11
CC(=O)Oc1cc2oc(=O)cc(C)c2cc1Cl	-11	+	-377	4	11
Cc1sccc1/C=N/NC(=O)c1ccco1	2	-1	19	-13	28
C=CCOC(=O)C1=C(C)N=c2sc(=C3C(=O)N(CC(=O)O)c4ccccc43)c(=O)n2C1c1ccc(OC)cc1 (centres undefined)	x	x	-1	x	x
CC1CCCCN1N=Nc1nc2c([nH]1)c(=O)n(C)c(=O)n2C (centres undefined)	-1	-1	2	x	39*
CCC1(C)Cc2ccccc2-c2nc(NCCCO)n(-c3ccccc3)c(=O)c21 (centres undefined)	-5	+	-198	15	12
CC(=O)C1=C(O)C(=O)N(c2ccc(O)cc2)C1c1cccc([N+](=O)[O-])c1 (centres undefined)	2	2	-4	-2	32*
COc1ccc(C=NNC(=O)c2cc(C)oc2C)cc1O	5	1	15	2	31*
c1ccc2c(-c3nc4ncccc4o3)cccc2c1	2	+	-205	-6	-2
O=C1Nc2ccccc2N(O)N1c1cc(-c2ccc(Cl)cc2)[nH]n1	-5	-6	-6	-3	0
CCOC(=O)c1nc2sc3c(c2c(=O)[nH]1)CCCC3	8	181*	-110	10	22
COc1ccc(-c2cc(C(=O)N(C3CCCCC3)C3CCCCC3)no2)cc1	x	x	3	x	x
CC(C)C[C@H]1COc2cc(Br)ccc2S(=O)(=O)N1Cc1cn(Cc2ccc(C(F)(F)F)cc2)nn1	x	x	-5	x	x
CC(C)C1Oc2cc3oc(=O)ccc3cc2C1=O (centres undefined)	-33	115*	-92	-9	16
O=C(NNc1nc2cc3c(cc2s1)OCO3)c1ccc(F)cc1	10	5	7	0	-13
Cc1ccc(OCc2nnc(SCC(=O)c3ccc4ccccc4c3)n2-c2ccc(Cl)cc2)cc1	x	x	4	x	x
N#CCN1CCC/C1=C\[N+](=O)[O-]	0	-4	10	-1	32*
COc1ccc(/C=N/Nc2cc(C)nc(N3CCOCC3)n2)cc1	3	0	-4	5	33*
CC[C@]12c3[nH]c4cc(-c5ccco5)ccc4c3CCN1C(=O)[C@@H](CC(=O)NC/C=C(\C)CCC=C(C)C)C[C@@H]2C(=O)N1CCN(C(=O)C2CC2)CC1	-7	11	-32	x	4
CCN1CCCC1CNc1ncnc2c1[nH]c1ccc(Cl)cc12 (centres undefined)	4	10	-9	-18	5
SMILES	MazEF act	Mtb FBA inh	CCHFV vOTU inh	Mtb bLac sens	GDH-TPI counter
CC(=O)Nc1ccc(-c2ccnc3c2CC(C)(C(=O)NCCC(F)(F)F)O3)cc1 (centres undefined)	x	7	5	x	-4
COC(=O)c1sc(=S)n(-c2ccccc2OC)c1N	3	-1	9	10	23
CC(/C=N/NC(=O)c1cc(-c2ccncc2)nc2ccccc12)=C\c1ccco1	-5	1	x	u	18
Clc1cccc(/C(Cc2nc3ccccc3[nH]2)=N\Nc2ccccc2)c1	61*	-3	-7	96	12
O=C(NC1CC1)C1=C[C@H](c2ccc(C(F)(F)F)cc2)C[C@H](OCc2ccc(CO)cc2)O1	199*	4	2	0	11
Cc1cc(OCC(=O)Nc2ccc(S(=O)(=O)N3CCN(C)CC3)cc2)ccc1Cl	4	141*	-2	1	1
O=C(CNC(=O)c1ccco1)OCC(=O)c1cccc2ccccc12	-1	-1	-5	-5	-2
CCOC(=O)CC[C@@H]1CC[C@]2(CCCN(S(=O)(=O)c3ccccc3)C2)O1	x	x	0	x	x
COC(=O)/C(=C\c1c[nH]c2ccccc12)NC(C)=O	15	1	6	6	39*
COc1ccc(C(c2c(C)[nH]n(-c3ccccc3)c2=O)c2c(C)[nH]n(-c3ccccc3)c2=O)cc1OC	7	-3	84*	7	-4
O=C(CCc1ccccc1)N[C@H]1[C@H](OC(=O)c2cnccn2)CCC[C@]12C(=O)N(Cc1ccccc1)c1ccccc12	x	x	3	x	x
CCOC(=O)c1sc(NC(=O)c2cc3ccccc3o2)nc1C	2	2	4	-7	15
CCN(C(=O)c1cnc2scc(C)n2c1=O)c1ccccc1C	10	3	-3	1	31*
O=C(Nc1cc(Cl)cc(Cl)c1)c1coc(=O)c(Br)c1	2	137*	-52	6	32*
CCS(=O)(=O)c1ccc(O)c(NC(=O)/C=C/c2ccc(Cl)cc2)c1	4	-3	5	-4	34*
CCC(=O)/C=C1/Sc2ccc(OC)cc2N1CC	4	-1	4	5	35*
Cc1ccn2cc(-c3cccc(S(=O)(=O)N4CCCC4)c3)nc2c1	8	4	-8	2	5
Cc1c(-n2c(SCC(=O)C(C)(C)C)nc3ccccc3c2=O)c(=O)n(-c2ccccc2)n1C	-1	145*	-8	2	8
COCCNC(=O)/C(C#N)=C/c1ccc(OC(=O)c2cccs2)c(OC)c1	2	1	-6	x	16
COc1cccc(NC(=O)Nc2nc3ncccn3c2-c2ccc(C)cc2)c1	x	x	-8	x	x
Cc1ccc(NC(=O)C2CCCN(S(=O)(=O)c3c(C)noc3/C=C/N(C)C)C2)c(C)c1 (centres undefined)	8	-2	-4	-3	36*
Nc1cc(N)cc(-c2nc3ccccc3[nH]2)c1	15	6	10	5	18
CCc1c(C)c2ccc(O)c(CN(C)C)c2oc1=O	5	+	-305	-4	18
COc1cccc(/C=C/c2nc(C#N)c(NCC(C)C)o2)c1	-3	+	-344	97	27
COc1ccc(OC)c(NC(=O)c2ccc3c(=O)n(CCc4ccccc4)c(=S)[nH]c3c2)c1	52*	-2	3	-9	10
SMILES	MazEF act	Mtb FBA inh	CCHFV vOTU inh	Mtb bLac sens	GDH-TPI counter
COc1ccc2cc3cc(C(=O)Nc4ccc5c(c4)OCO5)oc3nc2c1	5	-2	12	-4	9
O=[N+]([O-])c1ccc(-c2nc3ccc([N+](=O)[O-])cc3[nH]2)cc1	-1	1	3	-7	31*
CCCC(=O)OC12CCCN(C1)/C(=C/c1ccc(C#N)cc1)C2 (centres undefined)	x	x	-2	x	x
CCOC(=O)CC[C@@H]1CC[C@]2(CCCN(Cc3nccs3)C2)O1	x	x	4	x	x
CC[n+]1c(/C=C(/C)SC)sc2ccccc21	14	2	-7	11	38*
O=c1c2ccccc2[se]n1-c1ccccc1	-15	-2	-1	49	84*
CCOC(=O)c1c(C)[nH]c(C(=O)N/N=C/c2ccc(OC)c(OC)c2)c1C	0	-3	13	0	43*
CCc1ccc(C2=NN(c3ccc(S(N)(=O)=O)cc3)C(c3ccc(F)cc3)C2)cc1 (centres undefined)	0	+	-77	97	11
Cc1ccc(C)c(NC(=O)C2CCCN(S(=O)(=O)c3c(C)noc3/C=C/N(C)C)C2)c1 (centres undefined)	9	-4	5	-4	38*
CCCC[C@@H]1C(=O)N2N=Cc3cscc3[C@H]2N2N=Cc3cscc3[C@@H]12	x	x	5	x	x
CS(=O)(=O)Nc1ccc(C2=NN(S(C)(=O)=O)C(c3ccc4c(c3)OCO4)C2)cc1 (centres undefined)	13	141*	-29	-3	12
CCOC(=O)/C(=N/Nc1ccc(C)cc1)S(=O)(=O)c1ccc(Cl)cc1	-18	2	-14	93	12
